Measurements: ChEMBL document CHEMBL5308504, “Tm Shift (DSF) assay results for EUbOPEN Chemogenomics Library” (2023)

Biological target: Bromodomain-containing protein 4 (Homo sapiens) (UniProt O60885)
Settings: Compound concentration 20.0 uM, Protein concentration 2.0 uM, Result type QC Liability

SMILES	ΔTm [°C]
C=C[C@@]12CCc3cc(O)ccc3[C@H]1CC[C@@]1(C)[C@H]2CC[C@@H]1O	0.82
COc1ccc(OC(=O)N(CC(=O)O)Cc2ccc(OCCc3nc(-c4ccccc4)oc3C)cc2)cc1	-4.38
Cn1ncc(-c2nc(N[C@H]3CC[C@H](N)CC3)ncc2Cl)c1CC1CC1	-0.39
CN1CCN(C(=O)Cc2ccc(N/C(=C3\C(=O)Nc4cc(Cl)ccc43)c3ccccc3)cc2)CC1	-3.18
CO[C@H](C)CN1CC[C@@]2(C)c3ccc(O)cc3C[C@@H]1C2(C)C	-0.17
OCC1OC(n2cnc3cc(Cl)c(Cl)cc32)C(O)C1O (stereo not drawn)	0.7
CCN1C(=O)C(c2cccc(C(=O)O)c2)C(=O)N(c2ccccc2)c2cc(C(F)(F)F)ccc21 (stereo not drawn)	-0.84
CCOP(=O)(OCC)C(=Cc1cc(C(C)(C)C)c(O)c(C(C)(C)C)c1)P(=O)(OCC)OCC	-3.19
CCN(CC)CCO[C@H]1CC[C@@]2(C)C(=CC[C@@H]3[C@@H]2CC[C@]2(C)C(=O)CC[C@@H]32)C1	-1.53
CO[C@H](C)CN1CC[C@]2(C)c3cccc(O)c3C[C@H]1C2(C)C	-1.2
COP(=O)(CCC(N)C(=O)O)Oc1cccc(CC(=O)O)c1 (stereo not drawn)	-0.52
C[C@]12CC[C@@H]3c4ccc(C(N)=O)cc4CC[C@H]3[C@@H]1CC=C2c1cncc(F)c1	0
Clc1ccccc1C(c1ccccc1)(c1ccccc1)n1cccn1	-0.07
O=C(NCCN1CCC2(CC1)C(=O)NCN2c1cccc(F)c1)c1ccc2ccccc2c1	-0.54
C=CC(=O)Nc1cc(-c2nn(C3CCC(N4CCN(C(C)=O)CC4)CC3)c3ncnc(N)c23)ccc1Oc1ccccc1 (stereo not drawn)	-0.22
Cc1cc(Cl)ccc1S(=O)(=O)NC[C@H]1C2CCC(CC2)[C@@H]1/C=C\CCCC(=O)O	-1.69
COc1ccc(-n2nc(C(F)(F)F)cc2-c2ccc(Cl)cc2)cc1	-1.21

SMILES	ΔTm [°C]
C[C@@H]1CC[C@@]2(OC1)O[C@H]1[C@@H](O)[C@H]3[C@@H]4CC[C@H]5C[C@@H](O[C@@H]6O[C@H](CO)[C@H](O[C@@H]7O[C@H](CO)C(O)[C@H](O[C@@H]8OC[C@@H](O)[C@H](O)[C@H]8O)[C@H]7O[C@@H]7O[C@H](CO)[C@H](O)[C@H](O[C@@H]8O[C@H](CO)[C@@H](O)[C@H](O)[C@H]8O)[C@H]7O)[C@H](O)[C@H]6O)[C@H](O)C[C@]5(C)[C@H]4CC[C@]3(C)[C@H]1[C@@H]2C (stereo partly drawn)	-1.87
Cc1nnc2n1-c1sc3c(c1C(c1ccccc1Cl)=NC2)CC(C(=O)N1CCOCC1)C3 (stereo not drawn)	0.62
CCC(=O)O[C@@H](OP(=O)(CCCCc1ccccc1)CC(=O)N1C[C@H](C2CCCCC2)C[C@H]1C(=O)O)C(C)C (stereo partly drawn)	-0.8
COc1nc2ccc([C@@](O)(c3ccc(Cl)cc3)c3cncn3C)cc2c(Cl)c1Cc1ccc(-n2cccn2)cc1	-0.83
CS(=O)(=O)c1ccc(-c2cnc(N)c(C(=O)Nc3ccccc3)n2)cc1	0.79
C[C@@H](CO)CCC[C@@H](C)[C@H]1CC[C@H]2[C@@H]3CC=C4C[C@@H](O)CC[C@]4(C)[C@H]3CC[C@]12C	-3.47
Cc1nnc2n1-c1sc3c(c1C(c1ccccc1Cl)=NC2)C[C@H](C(=O)N1CCOCC1)C3	-0.46
O=C1CCC(N2Cc3cc(CNC(=O)C(F)(F)c4ccc(Cl)cc4)ccc3C2=O)C(=O)N1 (stereo not drawn)	-1.23
Cc1nnc2n1-c1sc(CCC(=O)N3CCOCC3)cc1C(c1ccccc1Cl)=NC2	-0.19
N[C@H](C(=O)O)[C@@H]1CC(Cl)=NO1	-0.13
C=CC(=O)Nc1ccc2[nH]c(=O)n(C3CCN(Cc4ccc(-c5ccc6c(c5)NC(=O)CO6)cc4)CC3)c2c1	0.27
CN(C(=O)CCOCCOCCOCCOCCNc1cccc2c1C(=O)N(C1CCC(=O)NC1=O)C2=O)[C@H]1CC[C@@]2(C)[C@@H](CC[C@@H]3[C@@H]2CC[C@]2(C)[C@@H](c4ccc5ccncc5c4)CC[C@@H]32)C1 (stereo partly drawn)	-2.19
CC[C@H]1[C@@H](O)[C@@H]2[C@H](CC[C@]3(C)[C@@H]([C@H](C)CCC(=O)O)CC[C@@H]23)[C@@]2(C)CC[C@@H](O)C[C@@H]12	-3.05
Cc1nnc2n1-c1sc3c(c1C(c1ccccc1Cl)=NC2)C[C@@H](C(=O)N1CCOCC1)C3	1.2
CNc1nc(-c2cc(C(=O)N3CCN(Cc4ccc(Cl)cc4)CC3)c(Cl)cn2)cs1	0.71
Cc1ccc2c(N)c(C(=O)NC3CCc4cc(N5CC6CCC(C5)N6)ccc4C3)sc2n1 (stereo not drawn)	-0.53
